Test results taken from publication PMC5540273 (PLoS ONE, 2017).

Experiments:
Settings in all cases: concentration: 1 μM,replicates: in singlicate; n = 1
[1] = test system: TESK1
[2] = test system: TGFBR1
[3] = test system: TGFBR2
[4] = test system: TIE1
[5] = test system: T1, TIE2
T1 construct: gene TEK

[6] = test system: TLK1
[7] = test system: TLK2
[8] = test system: TNIK
[9] = test system: TNK1
[10] = test system: TNK2
[11] = test system: TNNI3K
[12] = test system: T2, TRKA
T2 construct: gene NTRK1

[13] = test system: TRKB
[14] = test system: T3, TRKC
T3 construct: gene NTRK3

[15] = test system: TRPM6
[16] = test system: TSSK1B
[17] = test system: TSSK3
[18] = test system: TTK
[19] = test system: TXK
[20] = test system: TYK2(JH1domain-catalytic)
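Note: KINOMEscan kinase panel screen.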

Compound | %Inh [1] [%] | %Inh [2] [%] | %Inh [3] [%] | %Inh [4] [%] | %Inh [5] [%] | %Inh [6] [%] | %Inh [7] [%] | %Inh [8] [%] | %Inh [9] [%] | %Inh [10] [%] | %Inh [11] [%] | %Inh [12] [%] | %Inh [13] [%] | %Inh [14] [%] | %Inh [15] [%] | %Inh [16] [%] | %Inh [17] [%] | %Inh [18] [%] | %Inh [19] [%] | %Inh [20] [%]
Cc1n[nH]c2ccc(-c3cc(OC[C@@H](N)Cc4ccccc4)cnc3-c3ccoc3)cc12.O=C(O)C(F)(F)F.O=C(O)C(F)(F)F [GSK507358] | 19 | 0 | 0 | 0 | 0 | 0 | 0 | 96.5 | 0 | 10 | 0 | 0 | 0 | 15 | 0 | 0 | 6 | 0 | 0 | 7
CC(C)N1C(=O)Cc2cc(Nc3ncc(C(F)(F)F)c(NCc4cccc(S(C)(=O)=O)c4)n3)ccc21 | 0 | 0 | 0 | 42 | 0 | 23 | 0 | 20 | 50 | 13 | 0 | 96.7 | 84 | 62 | 4 | 0 | 0 | 99.1 | 0 | 92.2
NC(=O)c1cc(-c2ccccc2)cc2c(C3CCNCC3)c[nH]c12 [GSK301362] | 18 | 0 | 0 | 8 | 19 | 0 | 0 | 36 | 10 | 25 | 10 | 51 | 0 | 4 | 33 | 27 | 22 | 24 | 0 | 69
CC(C)Nc1cc(-c2ccc3c(N)n[nH]c3c2)nc(N)n1 [GSK2221681] | 0 |  | 0 | 3 | 0 | 9 | 0 | 0 | 0 | 12 | 0 | 0 | 0 | 0 | 13 | 1 | 58 | 24 | 0 | 0
Cl.Cl.Nc1nc(-c2ccc3c(N)n[nH]c3c2)cc(N2CCCC(NC(=O)c3ccccc3)C2)n1 (stereo not drawn) [GSK2286775] | 98.1 | 13 | 0 | 0 | 0 | 18 | 16 | 0 | 8 | 14 | 0 | 0 | 0 | 0 | 46 | 13 | 10 | 0 | 100 | 0
Cl.Cl.NC[C@H](CC1CCCCC1)NC(=O)c1cc(Br)c(-c2ccnc3[nH]ccc23)s1 [GSK1581427] | 0 | 0 | 0 | 56 | 0 | 57 | 0 | 0 | 6 | 0 | 0 | 84 | 64 | 57 | 8 | 58 | 3 | 21 | 1 | 13
Cl.Cl.NC[C@H](Cc1ccc(C(F)(F)F)cc1)NC(=O)c1cc(Br)c(-c2ccnc3[nH]ccc23)s1 [GSK1487252] | 24 | 0 | 0 | 35 | 0 | 8 | 4 | 0 | 0 | 19 | 13 | 86 | 67 | 74 | 0 | 0 | 2 | 10 | 0 | 3
CCN(CC)CCOc1ccc(Nc2ncc3cc(-c4c(Cl)cccc4Cl)c(=O)n(C)c3n2)cc1 [SB-601273] | 97.6 | 99.5 | 98 | 94 | 98.8 | 5 | 2 | 96.8 | 100 | 100 | 100 | 100 | 43 | 92.9 | 48 | 56 | 24 | 59 | 99.5 | 96.7
Cc1ccc(-n2nc(C(C)(C)C)cc2NC(=O)Nc2ccc(OCCN3CCOCC3)c3ccccc23)cc1 [GW839464] | 28 | 0 | 13 |  |  | 3 | 5 | 92 | 22 | 31 | 0 | 32 | 70 |  | 0 | 10 | 0 | 31 | 13 | 0
Cc1ccc2c(-c3ccncc3)c(-c3ccc(F)cc3)nn2c1.Cl [GW461484] | 5 | 53 | 2 | 0 | 0 | 0 | 0 | 66 | 15 | 0 | 5 | 18 | 0 | 2 | 8 | 9 | 9 | 0 | 0 | 0
Cc1cc2cn[nH]c2cc1-c1cccc2c(N)c(C(N)=O)nnc12 | 9 | 12 | 80 | 2 | 31 | 25 | 12 | 0 | 36 | 94.2 | 0 | 51 | 66 | 54 | 75 | 0 | 28 | 34 | 95.4 | 71
CN(C)CC(O)COc1ccc(Nc2nccc(-c3cnn4nc(N5CCOCC5)ccc34)n2)cc1 (stereo not drawn) [GW767488] | 10 | 8 | 78 | 41 | 27 | 51 | 50 | 1 | 0 | 0 | 0 | 81 | 31 | 45 | 33 | 5 | 65 | 57 | 3 | 66
C[C@@H]1CCN(C(=O)CC#N)C[C@@H]1N(C)c1ncnc2[nH]ccc12 | 1 | 0 | 0 | 18 | 4 | 0 | 0 | 0 | 75 | 0 | 0 | 0 | 0 | 0 | 0 | 0 | 0 | 0 | 1 | 
